The structures appear in SMILES notation. Hit rate of the full screen: of about 39,000 compounds, about 3,300 (8.5%) were called active. This is one part of a sample in which actives are shown more often than they occur.

The subject of this assay is HepG2. The experiment in a line: cytotoxicity call (relative viability < 0.9). As to conditions: 10 µM.
As to `C[C@H]1CN([C@@H](C)CO)C(=O)Cc2cc(NS(=O)(=O)c3ccc(F)cc3)ccc2O[C@H]1CN(C)S(=O)(=O)c1ccccc1`, the cytotoxicity call was “inactive”. Under `C[C@@H]1CCCCO[C@@H](CN(C)S(C)(=O)=O)[C@@H](C)CN([C@@H](C)CO)C(=O)c2cc(NS(=O)(=O)c3ccc(F)cc3)ccc2O1` stands “inactive”; under `CC(C)NC(=O)N(C)C[C@H]1Oc2ccc(NS(=O)(=O)c3ccc(Cl)cc3)cc2CC(=O)N([C@H](C)CO)C[C@H]1C`, “inactive”. Consider `C[C@@H]1CCCCO[C@@H](CN(C)S(C)(=O)=O)[C@@H](C)CN([C@H](C)CO)C(=O)c2cc(NS(=O)(=O)c3ccc(F)cc3)ccc2O1`, for which the cytotoxicity call was “inactive”.

Turning to `COc1ccccc1C(=O)Nc1ccc2c(c1)C(=O)N(C)[C@@H]1CC[C@H](CC(=O)NCCc3ccncc3)O[C@H]1CO2`, the cytotoxicity call is “inactive”. The entry for `CCCC#Cc1ccc2c(c1)O[C@H](CN(C)S(=O)(=O)c1cccc(OC)c1)[C@H](C)CN([C@@H](C)CO)S2(=O)=O` is “inactive”; for `C[S+](CC[C@H](N)C(=O)O)C[C@H]1O[C@@H](n2cnc3c(N)ncnc32)[C@H](O)[C@@H]1O` (some centres undefined) it is “inactive”. Under `NNC(=O)CNc1ccc2c(c1)OCO2` stands “inactive”; under `O=C(C[C@@H]1C[C@H]2c3cc(NS(=O)(=O)c4ccc(F)cc4)ccc3O[C@H]2[C@@H](CO)O1)NCc1cccc(F)c1`, “inactive”. Take `C[C@@H]1CN([C@@H](C)CO)C(=O)c2cc(NC(=O)c3ccccc3)ccc2O[C@@H](C)CCCCO[C@H]1CN(C)C(=O)Nc1ccc2c(c1)OCO2`: the cytotoxicity call was “inactive”. For the compound `O=c1[nH]c(=O)n(C2CC(O)C(CO)O2)cc1F` (centres undefined), the cytotoxicity call was “active”. On to `C[C@H](CO)N1C[C@H](C)[C@@H](CN(C)C(=O)Cc2ccccc2)OCCCC[C@H](C)Oc2ccc(NC(=O)NC3CCCCC3)cc2C1=O`, for which the cytotoxicity call is “inactive”. Consider `C[C@@H]1CN([C@H](C)CO)C(=O)c2cc(NC(=O)Nc3ccccc3)ccc2O[C@@H](C)CCCCO[C@H]1CN(C)C(=O)NC1CCCCC1`, for which the cytotoxicity call is “active”.

For `C[C@H]1CCCCO[C@H](CN(C)C(=O)Nc2ccc(F)cc2)[C@@H](C)CN([C@@H](C)CO)C(=O)c2cc(NC(=O)Nc3ccc4c(c3)OCO4)ccc2O1`, the cytotoxicity call is “inactive”. Regarding `Cc1noc(C)c1NC(=O)N(C)C[C@@H]1Oc2c(NC(=O)C3CC3)cccc2C(=O)N([C@H](C)CO)C[C@H]1C`, the cytotoxicity call was “inactive”. For `COc1ccc2c3c([nH]c2c1)[C@H](CO)N(C[C@]13CCN(CC1)C(=O)CN(C)C)S(=O)(=O)C`, the cytotoxicity call is “inactive”. For `C[C@H](CO)N1C[C@H](C)[C@@H](CN(C)Cc2ccc(C(=O)Nc3ccccc3N)cc2)OCCCC[C@H](C)Oc2ccc(N(C)C)cc2C1=O`, the cytotoxicity call is “inactive”. Turning to `CC(C)CS(=O)(=O)N1C[C@H]2C[C@H](C(=O)N3CCOCC3)[C@@H](C1)O2`, the cytotoxicity call was “inactive”. Regarding `C[C@H](CO)N1C[C@H](C)[C@H](CN(C)S(C)(=O)=O)Oc2ccc(NC(=O)Cn3cnnn3)cc2CC1=O`, the cytotoxicity call was “inactive”. As for `CN(C)CC#Cc1ccc([C@@H]2[C@@H](CO)N3CCCCN(C(=O)CN(C)C)C[C@@H]23)cc1`, the cytotoxicity call is “inactive”. `C[C@@H]1CN([C@H](C)CO)C(=O)c2cc(NC(=O)CCCCCC(=O)Nc3ccccc3N)ccc2O[C@H]1CN(C)C(=O)Nc1ccc(C(F)(F)F)cc1`: the cytotoxicity call was “inactive”. For the compound `O=C(NCCCN1CCOCC1)[C@@H]1[C@@H](CO)[C@@H]2Cn3c(ccc(C4=CCCCC4)c3=O)[C@H]1N2`, the cytotoxicity call is “inactive”. As for `C[C@@H]1CN([C@H](C)CO)C(=O)Cc2cc(NC(=O)Nc3ccccc3)ccc2O[C@@H]1CN(C)Cc1ccc(Cl)c(Cl)c1`, the cytotoxicity call is “active”. `CC(C)NCC(O)COc1ccc(COCCOC(C)C)cc1.O=C(O)C=CC(=O)O` (centres undefined): the cytotoxicity call is “inactive”.

As to `COc1ccc(S(=O)(=O)Nc2cccc3c2O[C@H](CN(C)S(=O)(=O)c2ccccc2)[C@@H](C)CN([C@@H](C)CO)C3=O)cc1`, the cytotoxicity call was “inactive”. `O=C(O)CCN=C1NC(=O)CS1`: the cytotoxicity call is “active”. As to `CO[C@@H]1CN(C)C(=O)c2ccc(NS(=O)(=O)CC(F)(F)F)cc2OC[C@@H](C)N(C(=O)c2ccc3c(c2)OCO3)C[C@@H]1C`, the cytotoxicity call was “inactive”. Under `CC[C@H](C#CCN1CCOCC1)OC(C)=O` stands “inactive”; under `C[C@@H]1CN([C@H](C)CO)C(=O)c2cccc(NS(=O)(=O)c3cccs3)c2O[C@@H]1CN(C)CC1CC1`, “inactive”; under `C[C@H](CO)N1C[C@H](C)[C@H](CN(C)Cc2ccc(Cl)c(Cl)c2)Oc2c(NC(=O)Nc3ccc(F)cc3)cccc2C1=O`, “inactive”.

Turning to `C[C@@H]1CCCCO[C@@H](CN(C)C(=O)C2CCCCC2)[C@H](C)CN([C@@H](C)CO)C(=O)c2cc(NC(=O)Nc3ccc(C(F)(F)F)cc3)ccc2O1`, the cytotoxicity call is “active”. The entry for `C[C@H](CO)N1C[C@H](C)[C@@H](CN(C)C(=O)c2ccncc2)OCCCC[C@H](C)Oc2ccc(NS(=O)(=O)c3cn(C)cn3)cc2C1=O` is “inactive”; for `C[C@@H]1CN([C@H](C)CO)C(=O)Cc2cc(NC(=O)c3ccncc3)ccc2O[C@@H]1CN(C)C(=O)Nc1ccc2c(c1)OCO2` it is “inactive”; for `COc1ccc(S(=O)(=O)N(C)C[C@H]2Oc3ccc(NS(=O)(=O)c4ccccc4)cc3C(=O)N([C@H](C)CO)C[C@@H]2C)cc1` it is “inactive”.

For `O=C(NCCCO)C(=O)NC[C@H]1COc2ccccc2O1`, the cytotoxicity call is “inactive”. For `C[C@H]1CN([C@@H](C)CO)C(=O)c2cc(NC(=O)Nc3ccc(C(F)(F)F)cc3)ccc2O[C@@H]1CN(C)S(=O)(=O)c1ccc(F)cc1`, the cytotoxicity call is “inactive”.

For `CC(C)NC(=O)Nc1ccc2c(c1)CC(=O)N([C@H](C)CO)C[C@@H](C)[C@H](CN(C)S(=O)(=O)c1ccc(Cl)cc1)O2`, the cytotoxicity call is “inactive”.
